# Results: PubChem BioAssay (EPA / NIEHS)
# Active and inactive are the calls of the source. The calls were made as follows: active = hit-call score of the fitted dose curve at least 0.9, where 1 is the maximum; inactive = score below 0.9.
# Experiments:
# [1] = ATG_ISRE_CIS: Attagene CIS-FACTORIAL HepG2 Assay for human Interferon Regulatory Factor 1 (IRF1) binding to an Interferon-Stimulated Response Element (ISRE) (AID 2282948); settings: HepG2 ISRE cis-reporter (Attagene), mRNA transcription readout; actives raise or lower the signal
# How it was run: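 Multiplexed mRNA reporter readout in human liver HepG2 cells: cis-element-driven reporters transfected, compound added for 24 h, transcripts amplified, fluorescently labelled and sized by capillary electrophoresis; curve fitting bidirectional against DMSO.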
# [2] = ATG_M_32_CIS: Attagene CIS-FACTORIAL HepG2 Assay for M32 Transcription Factor (Internal Marker) (AID 2282949); settings: HepG2 Attagene cis-factorial M32 reporter, mRNA; actives raise or lower the signal;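 also: background control marker of the multiplexed CIS panel rather than a real target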
# How it was run: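 Using DMSO as baseline, bidirectional curve fits were applied to reporter mRNA signals. These came from transiently transfected HepG2 cells exposed for 24 h, with RNA analysed by RT-PCR, FAM primer extension, HpaI digestion and CE.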
# [3] = target: Hypoxia-inducible factor 1-alpha (Homo sapiens) (UniProt Q16665); assay: ATG_HIF1a_CIS: Attagene CIS-FACTORIAL HepG2 Assay for human Hypoxia Inducible Factor 1 (HIF1A) (AID 2282951); settings: HepG2 Attagene cis-factorial HIF1a reporter transcription; actives raise or lower the signal
# Sequence of Hypoxia-inducible factor 1-alpha (Homo sapiens) (Q16665 whole entry, looked up, the tested form may be a part): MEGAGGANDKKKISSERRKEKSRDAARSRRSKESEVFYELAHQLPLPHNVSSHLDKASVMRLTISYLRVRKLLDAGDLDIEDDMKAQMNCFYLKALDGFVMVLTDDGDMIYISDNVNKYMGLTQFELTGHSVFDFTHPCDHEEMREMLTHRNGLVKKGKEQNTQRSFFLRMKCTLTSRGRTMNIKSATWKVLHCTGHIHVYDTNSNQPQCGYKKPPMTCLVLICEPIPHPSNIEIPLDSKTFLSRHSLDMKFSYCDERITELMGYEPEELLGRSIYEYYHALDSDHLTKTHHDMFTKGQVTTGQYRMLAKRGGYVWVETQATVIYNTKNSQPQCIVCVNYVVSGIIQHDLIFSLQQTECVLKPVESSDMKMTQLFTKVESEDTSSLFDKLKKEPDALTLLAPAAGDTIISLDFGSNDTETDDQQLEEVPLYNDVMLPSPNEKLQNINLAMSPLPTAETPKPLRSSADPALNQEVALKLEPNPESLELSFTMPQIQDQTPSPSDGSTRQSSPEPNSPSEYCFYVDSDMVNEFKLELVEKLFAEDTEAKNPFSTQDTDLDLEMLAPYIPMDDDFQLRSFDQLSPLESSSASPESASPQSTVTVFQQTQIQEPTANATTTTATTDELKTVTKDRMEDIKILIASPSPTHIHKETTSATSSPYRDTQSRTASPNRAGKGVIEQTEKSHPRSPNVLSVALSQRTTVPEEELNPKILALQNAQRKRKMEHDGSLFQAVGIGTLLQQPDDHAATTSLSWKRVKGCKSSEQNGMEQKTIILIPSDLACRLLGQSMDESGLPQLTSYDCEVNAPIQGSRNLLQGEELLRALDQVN
# How it was run: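 Transient MRTU transfection of human HepG2 liver cells, 24 h compound treatment, then total RNA isolation, oligo(dT) reverse transcription, PCR amplification, fluorescent labelling and capillary electrophoresis of reporter fragments. Gain or loss relative to DMSO.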
# [4] = target: Hepatocyte nuclear factor 6 (Homo sapiens) (UniProt Q9UBC0); assay: ATG_HNF6_CIS: Attagene CIS-FACTORIAL HepG2 Assay for human Hepatocyte Nuclear Factor 6 (HNF6) (AID 2282952); settings: HepG2 Attagene cis-factorial HNF6 reporter transcription; actives raise or lower the signal
# Sequence of Hepatocyte nuclear factor 6 (Homo sapiens) (Q9UBC0 whole entry, looked up, the tested form may be a part): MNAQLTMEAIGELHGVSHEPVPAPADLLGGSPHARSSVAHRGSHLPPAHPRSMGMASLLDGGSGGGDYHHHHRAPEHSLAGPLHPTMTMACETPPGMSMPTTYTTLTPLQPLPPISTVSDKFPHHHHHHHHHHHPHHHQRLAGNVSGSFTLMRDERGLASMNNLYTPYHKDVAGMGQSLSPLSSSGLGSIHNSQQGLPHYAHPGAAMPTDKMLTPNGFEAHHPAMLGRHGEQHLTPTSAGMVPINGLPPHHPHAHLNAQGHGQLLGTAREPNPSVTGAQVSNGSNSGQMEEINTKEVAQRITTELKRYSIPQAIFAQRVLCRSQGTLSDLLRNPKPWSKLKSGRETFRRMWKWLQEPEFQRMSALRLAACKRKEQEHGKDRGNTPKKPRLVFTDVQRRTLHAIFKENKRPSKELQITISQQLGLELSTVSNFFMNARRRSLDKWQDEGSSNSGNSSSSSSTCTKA
# How it was run: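 Readout: fluorescent reporter-transcript fragments resolved by capillary electrophoresis after RT-PCR, reflecting endogenous factor activity in transfected HepG2. Exposure 24 h. Gain or loss of signal fitted bidirectionally against DMSO.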
# [5] = target: Heat shock factor protein 1 (Homo sapiens) (UniProt Q00613); assay: ATG_HSE_CIS: Attagene CIS-FACTORIAL HepG2 Assay for human Heat Shock Transcription Factor 1 (HSE) (AID 2282953); settings: HepG2 HSE cis-reporter, Attagene RNA transcription; actives raise or lower the signal
# Sequence of Heat shock factor protein 1 (Homo sapiens) (Q00613 whole entry, looked up): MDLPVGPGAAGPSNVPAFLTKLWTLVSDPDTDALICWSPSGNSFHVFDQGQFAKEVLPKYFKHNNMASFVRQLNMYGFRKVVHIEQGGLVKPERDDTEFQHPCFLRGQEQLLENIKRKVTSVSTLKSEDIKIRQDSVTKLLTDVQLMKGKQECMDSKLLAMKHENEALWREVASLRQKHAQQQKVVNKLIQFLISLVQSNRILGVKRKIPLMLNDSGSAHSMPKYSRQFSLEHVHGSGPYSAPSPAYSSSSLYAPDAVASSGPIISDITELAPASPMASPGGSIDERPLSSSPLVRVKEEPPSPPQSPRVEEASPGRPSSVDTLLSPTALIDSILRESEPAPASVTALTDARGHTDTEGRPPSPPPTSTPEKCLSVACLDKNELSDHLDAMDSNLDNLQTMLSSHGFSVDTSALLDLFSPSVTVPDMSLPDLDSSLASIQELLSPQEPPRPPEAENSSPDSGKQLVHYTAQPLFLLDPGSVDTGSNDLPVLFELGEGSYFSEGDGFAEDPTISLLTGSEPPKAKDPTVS
# How it was run: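 Liver-derived HepG2 cells carry transiently introduced multiple reporter units governed by cis promoters. Reporter RNA measured 24 h post-dose through reverse transcription, PCR amplification, fluorescent labelling and capillary electrophoresis, normalised to DMSO.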
# [6] = ATG_MRE_CIS: Attagene CIS-FACTORIAL HepG2 Assay for human Metal Responsive Element (MRE) (AID 2282954); settings: HepG2 MRE cis-reporter transcription, Attagene multiplex; actives raise or lower the signal
# How it was run: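 Multiplexed cis-reporter assay in human HepG2 liver cells, 24 h incubation with test chemical. Reporter transcripts measured by RT-PCR and capillary electrophoresis; values from bidirectional curve fitting versus DMSO.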
# [7] = target: Paired box protein Pax-6 (Homo sapiens) (UniProt P26367); assay: ATG_Pax6_CIS: Attagene CIS-FACTORIAL HepG2 Assay for human Paired Box 6 (PAX6) (AID 2282956); settings: HepG2 CIS-FACTORIAL PAX6 reporter transcription, RNA readout; actives raise or lower the signal
# Sequence of Paired box protein Pax-6 (Homo sapiens) (P26367 whole entry, looked up): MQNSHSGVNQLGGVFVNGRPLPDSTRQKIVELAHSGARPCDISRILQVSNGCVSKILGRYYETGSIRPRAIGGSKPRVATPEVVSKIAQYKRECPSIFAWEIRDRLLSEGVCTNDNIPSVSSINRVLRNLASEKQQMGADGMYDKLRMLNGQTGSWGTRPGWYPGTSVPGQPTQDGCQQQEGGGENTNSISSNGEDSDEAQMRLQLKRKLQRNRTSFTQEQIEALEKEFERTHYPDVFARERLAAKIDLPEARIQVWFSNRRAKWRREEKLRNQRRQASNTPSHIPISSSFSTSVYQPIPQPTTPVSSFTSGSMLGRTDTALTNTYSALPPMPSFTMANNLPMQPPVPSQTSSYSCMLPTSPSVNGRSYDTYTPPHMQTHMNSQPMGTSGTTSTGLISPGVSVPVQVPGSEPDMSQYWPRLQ
# How it was run: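 Fluorescent RT-PCR products separated by capillary electrophoresis report PAX6-linked promoter mRNA in HepG2 cells 24 h post-dose. Curves fitted bidirectionally, DMSO as negative control.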
# [8] = ATG_PXRE_CIS: Attagene CIS-FACTORIAL HepG2 Assay for human Pregnane X Receptor Element (PXRE) (AID 2282957); settings: HepG2 Attagene CIS-FACTORIAL PXRE reporter, mRNA; actives raise or lower the signal
# How it was run: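 Read-out: fluorescence of reporter-specific RT-PCR products resolved by capillary electrophoresis, fitted bidirectionally relative to DMSO. Human HepG2 liver cells carried transfected cis-promoter reporter units and were exposed to chemicals for 24 h.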
# [9] = ATG_PPRE_CIS: Attagene CIS-FACTORIAL HepG2 Assay for human Peroxisome Proliferator-activated Response Element (PPRE) (AID 2282958); settings: HepG2 PPRE cis-element reporter, Attagene transcription factor profiling; actives raise or lower the signal
# How it was run: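 HepG2, transient MRTU transfection (cis promoter elements, endogenous TFs). 24 h dosing. RNA → oligo(dT) RT → PCR → 6-FAM primer extension → HpaI digest → CE. Bidirectional fit vs DMSO.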
# [10] = ATG_RORE_CIS: Attagene CIS-FACTORIAL HepG2 Assay for human RAR-related Orphan Receptor Element (RORE) (AID 2282959); settings: HepG2 Attagene cis-factorial RORE reporter, mRNA; actives raise or lower the signal
# How it was run: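 Transient MRTU transfection of human HepG2 liver cells (FuGene 6); 24 h compound exposure; TriZol RNA, oligo(dT) RT, PCR, FAM labeling, HpaI cut, CE fragment analysis. DMSO = negative control/baseline.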
# [11] = ATG_Sox_CIS: Attagene CIS-FACTORIAL HepG2 Assay for human SRY-box transcription factor (SOX) (AID 2282960); settings: HepG2 Attagene cis-factorial SOX reporter, mRNA; actives raise or lower the signal
# How it was run: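 Endogenous factor activity in human liver HepG2 cells carrying transfected cis-regulated reporter units. RNA taken 24 h post-dose, reverse-transcribed, PCR-amplified and sized by capillary electrophoresis. Gain or loss of signal fitted relative to DMSO.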
# [12] = target: Transcription factor Sp1 (Homo sapiens) (UniProt P08047); assay: ATG_Sp1_CIS: Attagene CIS-FACTORIAL HepG2 Assay for human Specificity Protein 1 (Sp1) (AID 2282961); settings: HepG2 Sp1 cis-reporter transcription, actives raise or lower the signal
# Sequence of Transcription factor Sp1 (Homo sapiens) (P08047 whole entry, looked up): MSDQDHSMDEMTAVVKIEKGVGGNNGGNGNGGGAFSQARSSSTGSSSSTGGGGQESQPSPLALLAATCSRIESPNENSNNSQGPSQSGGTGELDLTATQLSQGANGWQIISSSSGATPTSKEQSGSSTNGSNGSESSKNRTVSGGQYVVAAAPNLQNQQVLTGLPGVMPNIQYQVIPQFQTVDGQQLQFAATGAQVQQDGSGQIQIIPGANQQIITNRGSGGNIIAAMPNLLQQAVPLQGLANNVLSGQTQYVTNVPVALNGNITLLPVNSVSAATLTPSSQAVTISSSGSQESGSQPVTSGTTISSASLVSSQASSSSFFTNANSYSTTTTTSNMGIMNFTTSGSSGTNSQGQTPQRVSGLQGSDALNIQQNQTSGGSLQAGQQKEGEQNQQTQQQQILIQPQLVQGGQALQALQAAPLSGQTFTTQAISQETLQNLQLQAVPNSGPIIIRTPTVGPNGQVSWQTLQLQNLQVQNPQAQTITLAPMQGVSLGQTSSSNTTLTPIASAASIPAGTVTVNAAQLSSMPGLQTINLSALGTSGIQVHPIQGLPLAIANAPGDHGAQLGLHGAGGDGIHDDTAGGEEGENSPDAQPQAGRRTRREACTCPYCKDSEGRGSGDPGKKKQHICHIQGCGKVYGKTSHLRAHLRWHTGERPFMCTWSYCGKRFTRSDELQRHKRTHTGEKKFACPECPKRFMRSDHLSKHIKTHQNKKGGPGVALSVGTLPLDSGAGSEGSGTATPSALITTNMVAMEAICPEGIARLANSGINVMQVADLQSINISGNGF
# How it was run: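 Transient MRTU-transfected HepG2, 24 h compound exposure. Total RNA → oligo(dT) RT → PCR of reporter → 6-FAM primer extension → HpaI digest → CE. Endpoint fitted both directions vs DMSO.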
# [13] = ATG_SREBP_CIS: Attagene CIS-FACTORIAL HepG2 Assay for human Sterol Regulatory Element Binding (SREBP) (AID 2282962); settings: HepG2 Attagene cis-factorial SREBP reporter, mRNA; actives raise or lower the signal
# How it was run: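 Endogenous factor activity is measured in HepG2 through multiplexed reporter units under cis-element control. Following a 24 h incubation, reporter transcripts are reverse-transcribed, PCR-amplified and sized by capillary electrophoresis; activity is fitted in both directions relative to DMSO.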
# [14] = ATG_TA_CIS: Attagene CIS-FACTORIAL HepG2 Assay for human TA Basal Promoter (AID 2282964); settings: HepG2 Attagene CIS-factorial TA basal promoter reporter; actives raise or lower the signal
# How it was run: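 Background internal-marker endpoint from a 52-component HepG2 cis-reporter panel. Cells treated 24 h; reporter transcripts quantified via RT-PCR and CE fluorescence against DMSO baseline.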
# [15] = ATG_TCF_b_cat_CIS: Attagene CIS-FACTORIAL HepG2 Assay for human T-Cell-Factor with beta-catenin (TCF/b-cat) (AID 2282965); settings: HepG2 TCF/beta-catenin cis-reporter transcription, actives raise or lower the signal
# How it was run: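 Endogenous transcription factor activity is captured through cis-promoter reporter constructs transiently introduced into human HepG2 liver cells. Induced reporter mRNA is measured after 24 h and fitted bidirectionally relative to DMSO.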
# [16] = ATG_GRE_CIS: Attagene CIS-FACTORIAL HepG2 Assay for human Glucocorticoid Response Elements (GRE) (AID 2282947); settings: HepG2 GRE cis-reporter, Attagene multiplex mRNA; actives raise or lower the signal
# How it was run: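 Multiplexed cis-reporter mRNA induction, HepG2, 24 h post-dose. RT-PCR, FAM-labelled, HpaI-digested amplicons by CE. Bidirectional fit vs DMSO.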
# [17] = ATG_PBREM_CIS: Attagene CIS-FACTORIAL HepG2 Assay for human Phenobarbital-responsive Enhancer Module (PBREM) (AID 2282955); settings: HepG2 PBREM cis-reporter, Attagene multiplexed transcription; actives raise or lower the signal
# How it was run: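 Endogenous transcription factors in human liver HepG2 cells drive a PBREM cis-element reporter, whose transcript level after 24 h treatment is quantified by RT-PCR with capillary electrophoresis; activity fitted in both directions against DMSO.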
# [18] = target: Signal transducer and activator of transcription 3 (Homo sapiens) (UniProt P40763); assay: ATG_STAT3_CIS: Attagene CIS-FACTORIAL HepG2 Assay for human Signal Transducer and Activator of Transcription 3 (STAT3) (AID 2282963); settings: HepG2, Attagene cis-factorial STAT3 reporter transcription; actives raise or lower the signal
# Sequence of Signal transducer and activator of transcription 3 (Homo sapiens) (P40763 whole entry, looked up): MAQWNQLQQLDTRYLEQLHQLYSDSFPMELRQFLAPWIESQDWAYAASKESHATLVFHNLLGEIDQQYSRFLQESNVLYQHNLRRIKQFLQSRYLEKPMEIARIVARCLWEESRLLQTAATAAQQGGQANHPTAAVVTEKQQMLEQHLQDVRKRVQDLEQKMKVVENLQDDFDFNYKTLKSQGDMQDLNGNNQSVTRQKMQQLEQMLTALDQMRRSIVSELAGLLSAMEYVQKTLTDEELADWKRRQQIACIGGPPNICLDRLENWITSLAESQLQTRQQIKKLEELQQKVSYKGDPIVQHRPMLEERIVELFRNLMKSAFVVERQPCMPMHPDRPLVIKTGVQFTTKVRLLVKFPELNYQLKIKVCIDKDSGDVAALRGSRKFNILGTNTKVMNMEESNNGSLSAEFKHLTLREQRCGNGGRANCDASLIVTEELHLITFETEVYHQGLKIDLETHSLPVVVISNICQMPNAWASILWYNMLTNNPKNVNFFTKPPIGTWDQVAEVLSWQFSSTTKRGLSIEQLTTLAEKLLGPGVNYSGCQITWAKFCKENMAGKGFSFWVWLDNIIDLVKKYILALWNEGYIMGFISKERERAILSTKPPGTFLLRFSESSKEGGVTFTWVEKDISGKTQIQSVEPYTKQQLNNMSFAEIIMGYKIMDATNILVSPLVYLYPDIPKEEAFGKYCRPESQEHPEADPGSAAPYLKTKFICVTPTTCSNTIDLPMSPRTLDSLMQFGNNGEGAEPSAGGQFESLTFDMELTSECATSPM
# How it was run: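 Cis-factorial format: endogenous transcription factors in HepG2 drive transfected reporter units. After 24 h treatment, reporter RNA was reverse-transcribed, amplified, FAM-labelled and HpaI-digested before CE analysis; activity scored in both directions against DMSO.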
smiles,measurement,setting,value
N#CC(Br)(Br)C(N)=O,outcome,[1],inactive
same,outcome,[2],inactive
same,outcome,[3],inactive
same,outcome,[4],inactive
same,outcome,[5],inactive
same,outcome,[6],inactive
same,outcome,[7],inactive
same,AC50,[8],100 µM (active)
same,outcome,[9],inactive
same,outcome,[10],inactive
same,outcome,[11],inactive
same,outcome,[12],inactive
same,AC50,[13],169 µM (active)
same,outcome,[14],inactive
same,AC50,[15],165 µM (active)
COC(=O)c1ccccc1N,outcome,[16],inactive
same,outcome,[1],inactive
same,outcome,[2],inactive
same,outcome,[3],inactive
same,outcome,[4],inactive
same,outcome,[5],inactive
same,outcome,[6],inactive
same,outcome,[17],inactive
same,outcome,[7],inactive
same,AC50,[8],100 µM (active)
same,outcome,[9],inactive
same,outcome,[10],inactive
same,outcome,[11],inactive
same,outcome,[12],inactive
same,outcome,[13],inactive
same,outcome,[18],inactive
same,outcome,[14],inactive
same,outcome,[15],inactive
c1ccc2c(c1)oc1ccccc12,outcome,[16],inactive
same,outcome,[1],inactive
same,outcome,[2],inactive
same,outcome,[3],inactive
same,outcome,[4],inactive
same,outcome,[5],inactive
same,outcome,[6],inactive
same,outcome,[17],inactive
same,outcome,[7],inactive
same,outcome,[8],inactive
same,outcome,[11],inactive
same,outcome,[12],inactive
same,outcome,[13],inactive
same,outcome,[14],inactive
same,outcome,[15],inactive
CCCCCCCCCCCCCN1CC(C)OC(C)C1 (stereo unspecified),outcome,[16],inactive
same,outcome,[1],inactive
same,outcome,[2],inactive
same,outcome,[3],inactive
same,outcome,[4],inactive
same,outcome,[5],inactive
same,outcome,[6],inactive
same,outcome,[7],inactive
same,outcome,[9],inactive
same,outcome,[10],inactive
same,outcome,[11],inactive
same,outcome,[12],inactive
same,outcome,[13],inactive
same,outcome,[14],inactive
same,outcome,[15],inactive
Nc1cc(Cl)cc(C(=O)O)c1Cl,outcome,[1],inactive
same,outcome,[2],inactive
same,outcome,[3],inactive
same,outcome,[4],inactive
same,outcome,[5],inactive
same,outcome,[6],inactive
same,outcome,[17],inactive
same,outcome,[7],inactive
same,AC50,[8],65 µM (active)
same,outcome,[9],inactive
same,outcome,[10],inactive
same,outcome,[11],inactive
same,outcome,[12],inactive
same,outcome,[13],inactive
same,outcome,[14],inactive
same,outcome,[15],inactive
[As]#[In],outcome,[16],inactive
same,outcome,[1],inactive
same,outcome,[2],inactive
same,outcome,[3],inactive
same,outcome,[4],inactive
same,outcome,[5],inactive
same,outcome,[6],inactive
same,outcome,[17],inactive
same,outcome,[7],inactive
same,AC50,[8],49.9 µM (active)
same,outcome,[10],inactive
same,outcome,[11],inactive
same,outcome,[12],inactive
same,outcome,[13],inactive
same,outcome,[18],inactive
same,outcome,[14],inactive
same,outcome,[15],inactive
CCC12COCN1COC2,outcome,[1],inactive
same,outcome,[2],inactive
same,outcome,[3],inactive
same,outcome,[4],inactive
same,outcome,[5],inactive
same,outcome,[6],inactive
same,outcome,[17],inactive
same,outcome,[7],inactive
same,outcome,[9],inactive
same,outcome,[10],inactive
same,outcome,[11],inactive
same,outcome,[12],inactive
same,outcome,[13],inactive
same,outcome,[14],inactive
same,outcome,[15],inactive
